The supplement of paper PMC8728848
This excerpt belongs to a sample that is enriched for the strongest signals.

What was measured:
Assay in all cases: glycan array binding signal (z-score within array); higher = stronger binding
Settings in all cases: glycan notation: IUPAC condensed, linker removed
[1] = target: GalNAc(a1-3)Gal
In short: (§1)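 Arrays were curated from the Consortium for Functional Glycomics database, 3228 in total, and kept only where the protein sequence was available. Binding is expressed as a within-array Z-score. This score was averaged across arrays of the same protein sequence at different concentrations or buffers and across linkers, and negative values can be read as non-binding.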

[2] = target: Glc(a1-4)Glc
In short: as §1

[3] = target: GlcA(b1-3)Gal
In short: as §1

[4] = target: GlcNAc(a1-4)Gal(b1-4)GlcNAc(b1-3)Gal(b1-4)Glc
In short: as §1

[5] = target: GlcNAc(a1-6)Gal(b1-4)GlcNAc
In short: as §1

[6] = target: GlcNAc(b1-2)[GlcNAc(b1-4)]Man(a1-3)[GlcNAc(b1-4)][GlcNAc(b1-2)[GlcNAc(b1-6)]Man(a1-6)]Man(b1-4)GlcNAc(b1-4)[Fuc(a1-6)]GlcNAc
In short: as §1

[7] = target: GlcNAc(b1-4)GlcNAc(b1-4)GlcNAc
In short: as §1

[8] = target: GlcNAc(b1-4)GlcNAc(b1-4)GlcNAc(b1-4)GlcNAc(b1-4)GlcNAc
In short: as §1

[9] = target: Neu5Ac(a2-3)Gal
In short: as §1

[10] = target: Neu5Ac(a2-3)Gal(b1-3)GlcNAc(b1-2)Man(a1-3)[Neu5Ac(a2-3)Gal(b1-3)GlcNAc(b1-2)Man(a1-6)]Man(b1-4)GlcNAc(b1-4)GlcNAc
In short: as §1

[11] = target: Neu5Ac(a2-3)Gal(b1-3)]Neu5Ac(a2-3)Gal(b1-4)]GlcNAc
In short: as §1

[12] = target: Neu5Ac(a2-3)Gal(b1-4)GlcNAc(b1-2)[Neu5Ac(a2-3)Gal(b1-4)GlcNAc(b1-4)]Man(a1-3)[GlcNAc(b1-4)][Neu5Ac(a2-3)Gal(b1-4)GlcNAc(b1-2)[Neu5Ac(a2-3)Gal(b1-4)GlcNAc(b1-6)]Man(a1-6)]Man(b1-4)GlcNAc(b1-4)GlcNAc
In short: as §1

[13] = target: Neu5Ac(a2-3)Gal(b1-4)GlcNAc(b1-3)Gal(b1-4)GlcNAc(b1-3)GalNAc
In short: as §1

[14] = target: Neu5Ac(a2-3)Gal(b1-4)[Fuc(a1-3)]GlcNAc(b1-3)GalNAc
In short: as §1

[15] = target: Neu5Ac(a2-3)[GalNAc(b1-4)]Gal(b1-4)Glc
In short: as §1

[16] = target: Neu5Ac(a2-6)Gal(b1-4)GlcNAc(b1-2)Man(a1-3)[Gal(b1-4)GlcNAc(b1-2)Man(a1-6)]Man(b1-4)GlcNAc(b1-4)GlcNAc
In short: as §1

[17] = target: Neu5Ac(a2-6)Gal(b1-4)GlcNAc(b1-2)Man(a1-3)[Neu5Ac(a2-6)Gal(b1-4)GlcNAc(b1-2)Man(a1-6)]Man(b1-4)GlcNAc(b1-4)[Fuc(a1-6)]GlcNAc
In short: as §1

[18] = target: Neu5Ac(a2-6)Gal(b1-4)GlcNAc(b1-2)Man(a1-6)Man(b1-4)GlcNAc(b1-4)GlcNAc
In short: as §1

[19] = target: Neu5Ac(a2-6)Gal(b1-4)GlcNAc(b1-2)[Neu5Ac(a2-6)Gal(b1-4)GlcNAc(b1-6)]Man(a1-6)[Neu5Ac(a2-6)Gal(b1-4)GlcNAc(b1-2)Man(a1-3)][GlcNAc(b1-4)]Man(b1-4)GlcNAc(b1-4)GlcNAc
In short: as §1

[20] = target: Neu5Ac(a2-6)Gal(b1-4)GlcNAc(b1-3)Gal(b1-4)GlcNAc(b1-3)Gal(b1-4)GlcNAc(b1-2)Man(a1-3)[Neu5Ac(a2-6)Gal(b1-4)GlcNAc(b1-3)Gal(b1-4)GlcNAc(b1-3)Gal(b1-4)GlcNAc(b1-2)Man(a1-6)]GalNAc
In short: as §1

[21] = target: Neu5Ac(a2-6)Gal(b1-4)GlcNAc(b1-3)GalNAc
In short: as §1

[22] = target: Neu5Ac(a2-6)GalNAc(b1-4)GlcNAc6S
In short: as §1

[23] = target: Neu5Ac(a2-8)Neu5Ac(a2-3)[Gal(b1-3)GalNAc(b1-4)]Gal(b1-4)Glc
In short: as §1

[24] = target: Neu5Ac(a2-8)Neu5Ac(a2-8)Neu5Ac(a2-3)Gal(b1-4)Glc
In short: as §1

[25] = target: Neu5Gc(a2-3)Gal(b1-3)GlcNAc
In short: as §1

[26] = target: Neu5Gc(a2-8)Neu5Gc(a2-3)Gal(b1-4)GlcNAc
In short: as §1

B1: SP15308B-bot-339-22-339 (Bacteroides ovatus) (protein)
chain: NEWEDEQYEQYVSFKAPIASGSDGVTTIYVRYKDNGKVTYQLPIIVSGSTVNSQDRDIHIAVDKDTLKTLNIERFSLYRPELWYTEMEEDKYEFPETVHIPAGSCVELLNIDFNLQDIDMLEKWVLPLTIVDDGSYAYQSHPRKNYAKALLKVVPFNNYSGSYTASSMKVYTYINGKPDTNARTTDKRTGYVVDNNSIFFYAGLINEDMDKDMRKKYKINVHFKEDGTLDMKQDDPSNEMEFELIGTPTYSSTSVMDATRPYLERRYVQIMFEYDFQDFTYGGSGTEVIPIKYRVAGSMTLLRNINTQIPDEDQQIEW
- glycan array binding signal (z-score) [1]: 3.52
- glycan array binding signal (z-score) [2]: 0.066
- glycan array binding signal (z-score) [3]: 0.229
- glycan array binding signal (z-score) [4]: -0.022
- glycan array binding signal (z-score) [5]: -0.154
- glycan array binding signal (z-score) [6]: -0.263
- glycan array binding signal (z-score) [7]: -0.544
- glycan array binding signal (z-score) [8]: -0.482
- glycan array binding signal (z-score) [9]: -0.692
- glycan array binding signal (z-score) [10]: -0.211
- glycan array binding signal (z-score) [11]: -0.519
- glycan array binding signal (z-score) [12]: -0.547
- glycan array binding signal (z-score) [13]: -0.308
- glycan array binding signal (z-score) [14]: 2.38
- glycan array binding signal (z-score) [15]: -0.526
- glycan array binding signal (z-score) [16]: 0.001
- glycan array binding signal (z-score) [17]: 1.73
- glycan array binding signal (z-score) [18]: -0.086
- glycan array binding signal (z-score) [19]: -0.729
- glycan array binding signal (z-score) [20]: 0.664
- glycan array binding signal (z-score) [21]: -0.409
- glycan array binding signal (z-score) [22]: -0.231
- glycan array binding signal (z-score) [23]: -0.005
- glycan array binding signal (z-score) [24]: -0.189
- glycan array binding signal (z-score) [25]: -0.652
- glycan array binding signal (z-score) [26]: -0.454
